The values below come from PubChem BioAssay (NCI).

The panel holds about 83,000 compounds, 20% with a hit somewhere; the sample as a whole holds those more often.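 Values shown are percent growth following 48 h exposure of cells in 96-well plates to a single concentration of compound; below 10 was considered active.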 The source made the active and inactive calls.

This assay has as its system NCI-H322M lung. As to the kind of experiment: NCI-60 one-dose screen, 48 h (100 = growth as untreated, 0 = no growth, -100 = all killed). To be noted: 10 µM unless noted. As for the experimental part:
Growth inhibition of the NCI-H322M human Non-Small Cell Lung tumor cell line is measured as a screen for anti-cancer activity. Cells are grown in 96 well plates and exposed to the test compound for 48 hours. Compounds are tested at a single concentration, which is 10^-5 M for most compounds. The reported endpoint is percent growth (GI% or GIPRCNT), where numbers from 0 - 100% represent growth inhibition, and numbers from -100% - 0 represent cell death. For example, a value of 40 represents 60% growth inhibition. A value of 0 means no net growth occurred over the course of the experiment. A value of -40 indicates 40% of cells at the beginning of the experiment died by the end of the experiment. A value of -100 means all cells are dead at the end of the experiment.
NCI-60 Human Tumor Cell Lines Screen was performed using the standard one-dose NCI protocol, which is described in more detail at https://dtp.cancer.gov/discovery_development/nci-60/default.htm.
Compounds with GIPRCNT values below 10 were considered active. Activity score was based on GIPRCNT using the following formula: […]
Score is 0 for GIPRCNT values of 100 or above, 50 for GIPRCNT values of 0, and 100 for GIPRCNT values of -100.
`CC1(c2cc3cc(Cl)ccc3oc2=O)NC(=O)c2c(/C=C/C(=O)OC3CC4CCC3(C)C4(C)C)cccc2N1` (stereo not given): the growth was 70.5% (inactive). Next, `O=C(N=Nc1c(O)[nH]c2ccc(Cl)cc12)c1ccc2nc(-c3ccccc3)[nH]c2c1`: 15.8% (inactive); `CN(C)c1ccnc(CNCCSC2(c3ccc(C(F)(F)F)cc3)c3ccccc3C=Cc3ccccc32)c1`: 42.9% (inactive). As for `CC1=C(C(=O)c2ccccc2)C(c2ccc(-n3cncn3)cc2)n2c(nc3ccccc32)N1` (stereo not given), the growth is 79.5% (inactive). Next, `COc1ccc2c(c1)c(-c1cc3nc(-c4cn(C)c5ncc(Br)cc45)cc(N)n3n1)cn2C`: -39.8% (active).

Take `CC1(c2cc3cc(Br)ccc3oc2=O)NC(=O)c2c(/C=C/C(=O)OC3CC4CCC3(C)C4(C)C)cccc2N1` (stereo not given): the growth is 81.2% (inactive). Take `Clc1cccc(N/N=C/c2c[nH]c3ccc(Br)cc23)n1`: the growth is 51.6% (inactive).

Regarding `COc1ccc(NC(=O)[C@H](C)N)cc1C(=O)Nc1cccc(C2CC(=O)c3c(cc(OC)c(OC)c3OC)O2)c1` (stereo not given in full), the growth was 96.9% (inactive). As to `CC1(C)CC[C@]2(C(=O)O)CC[C@]3(C)C(=CCC4[C@@]5(C)C[C@@H](O)[C@@H]6OC(c7ccc(F)cc7)OC[C@@]6(C)C5CC[C@]43C)C2C1` (stereo not given in full), the growth is 29% (inactive).

Turning to `CCCCNC(=S)Nc1ccc(OCc2nc3ccccc3[nH]2)cc1`, the growth is 80.7% (inactive). In the case of `Cc1c(C(=O)NNC(=O)c2ccc(Cl)cc2)nnn1-c1ccc(Cl)cc1`, the growth is 89.7% (inactive). Turning to `COc1ccc(-c2c(Nn3cnnn3)no[n+]2[O-])cc1`, the growth was 63.5% (inactive). With `COc1cc2c(c(OC)c1OC)C(=O)CC(c1cccc(NC(=O)c3cc(NC(=O)[C@@H](N)CO)ccc3C)c1)O2` (stereo not given in full), the growth is 108% (inactive).

For `O=C(CSc1nc2ccccc2c(=O)[nH]1)NCCN1CCCCC1`, the growth was 94.8% (inactive). To `CC(=O)Oc1ccccc1C(=O)[Se]CC(=O)Nc1cccc(C(F)(F)F)c1` belongs -16.5% (active).

Turning to `COc1ccc(/C=N/NC(=O)Cn2nc(Cc3ccc(OC)cc3)c3onc(C)c3c2=O)cc1`, the growth is 59% (inactive). Take `COc1ccc(-c2nc3cc(C)ccc3n2CC(=O)N=Nc2c(O)[nH]c3ccccc23)cc1`: the growth was 33.1% (inactive). On to `CNC(=O)c1cc(Oc2ccc3nc(NC(=O)Nc4cccc(OC(F)(F)F)c4)sc3c2)ccn1`, for which the growth is 47.8% (inactive).

As for `O=C(/C=C/c1cccc(OCc2ccccc2)c1)c1nc2ccccc2[nH]1`, the growth is 92.3% (inactive). As to `Cn1cc(NC(=O)c2cc(NC(=O)c3ccc(C#Cc4ccccc4)cc3)cn2C)cc1C(=O)NCCCN1CCOCC1`, the growth was 81% (inactive). As for `Cc1ccc(-n2c(-c3cc4ccccc4nc3Cl)noc2=O)cc1`, the growth is 92.5% (inactive). Turning to `CC(C)(C)OC(=O)/C=C/c1cccc2c1C(=O)NC(C)(c1cc3cc(Cl)ccc3oc1=O)N2` (stereo not given), the growth was 60.9% (inactive).

In the case of `COc1ccc(C2(SCCNCc3cc(N(C)C)ccn3)c3ccccc3C=Cc3ccccc32)cc1`, the growth is 35.1% (inactive).

As for `CC1=C(C(=O)OC(C)C)C(c2cccc(O)c2)NC(=S)N1` (stereo not given), the growth was 103% (inactive). As for `COc1ccc(C(=O)/C=C/c2c(F)cccc2Cl)cc1S(N)(=O)=O`, the growth was 17.4% (inactive). With `COC(=O)C[C@](O)(CCCC(C)(C)O)C(=O)O[C@H]1C(OC)=C[C@@]23CCCN2CCc2cc4c(cc2[C@@H]13)OCO4`, the growth is -3.53% (active). Consider `N/C(=N\N=C\c1ccc([N+](=O)[O-])cc1)c1c(N)nc(=S)[nH]c1-c1ccc(Cl)cc1Cl`, for which the growth is 100% (inactive). Turning to `COc1ccc(-c2nnc3ccc(N/N=C/c4ccc(C)cc4)nn23)cc1`, the growth was 85.3% (inactive).

As to `COc1ccc(C2=NN(c3ccccc3)C(c3ccc(OC)c(OCc4ccccc4)c3)C2)cc1OC` (stereo not given), the growth is 102% (inactive). As for `CSc1ccc(NC(=O)c2ccc3nnn(/C(C#N)=C/c4ccccn4)c3c2)cc1`, the growth is 3.57% (active). `CN(C)CCCNC(=O)c1cc(NC(=O)c2cc(NC(=O)c3ccc(C#Cc4ccccc4)cc3)cn2C)cn1C`: the growth was 38.9% (inactive). For `O=C(Nc1cccc(-n2cnc3cc(-c4ccc(O)cc4)ccc32)c1)C1CC1`, the growth was 48% (inactive).

With `O=C(O)c1cccc(-c2ccc(/C=N/NC(=O)c3[nH]c4ccc(Br)cc4c3-c3ccccc3)o2)c1`, the growth was 78.9% (inactive). On to `O=c1[nH]c2ccccc2cc1CSc1cccc(Nc2nccc(-c3ccc4ccccc4c3)n2)c1`, for which the growth is 106% (inactive).

`CN(C)c1ccnc(CNCCSC2(c3ccccc3)c3ccccc3C=Cc3ccccc32)c1`: the growth is 29.1% (inactive). Regarding `CN1CCc2c(sc3ncnc(N/N=C/c4ccc(Cl)cc4Cl)c23)C1`, the growth is 29.2% (inactive).

Regarding `CC1(C)CC[C@]2(C(=O)Nc3ccccc3)CC[C@]3(C)C(=CCC4[C@@]5(C)C[C@@H](O)[C@H](O)[C@@](C)(CO)C5CC[C@]43C)C2C1` (stereo not given in full), the growth is 89.7% (inactive). `COc1cc(NC(=O)c2cccc(C3CCc4c(cc(OC)c(OC)c4OC)O3)c2)cc(OC)c1OC` (stereo not given): the growth was 39.2% (inactive). Turning to `COc1ccc(-c2nc3ccc(C(=O)NN4C(=O)c5ccc([N+](=O)[O-])cc5C4=O)cc3[nH]2)cc1`, the growth was 96.1% (inactive). In the case of `C[C@H](Nc1nc(NCCc2ccccc2)nc2ccccc12)c1ccccc1`, the growth was -55.9% (active).
